CFTR F508del cor = F508del CFTR correction, initial screen, CFBE line, single point; AID 720511, 2013; activity (quench increase), % at 7.58 µM; CFBE cells, YFP halide quenching; stimulated with forskolin plus potentiator P3; % fluorescence drop versus neutral controls; 0.36% of 350,000 active;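 active means mean added fluorescence quench of at least 8% versus neutral control, with both replicates also reaching 8%; inconclusive means only one of the mean or replicate conditions met; inactive means mean below 8% and not both replicates reaching 8%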;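 further: cells transiently co-express mutant CFTR-F508del with the halide-sensitive YFP; corrector assay measuring rescue of mutant channel to the surface after 24 h compound exposure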
HIV Env fusion = inhibitors of HIV-1 Env-driven cell-cell fusion, primary screen, HeLa-JRFL effector, CEM21 target cells, luciferase; inhibition, % at 12.3 µM; 1.1% of 360,000 active; AID 651610, 2012;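 active means mean replicate inhibition score of at least 50 and every replicate individually at or above 50; inconclusive means only one of the two criteria met; inactive means mean below 50 and not all replicates reaching 50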;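 further: 0% = plate neutral controls and 100% = maraviroc near 300 nM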
PGC1a acetyl inh = inhibitors of PGC1a acetylation signal, primary screen, cell-based, U2OS, AlphaScreen, inhibitor mode; AlphaScreen anti-acetyl-lysine; with virally co-expressed GCN5 acetyltransferase; 0.17% of 350,000 active; inhibition, % at 15.6 µM; AID 651687, 2012;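 active means every replicate shows inhibition of at least 40%; inconclusive means mean inhibition at least 40% but some replicate below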;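 further: 0% = neutral control wells and 100% = positive control wells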
PAX8 reporter = inhibitors of PAX8-driven TPO luciferase reporter, primary screen, RMG-I cells, single concentration. SteadyGlo, 24 h. inhibition, % at 12.6 µM. 1.2% of 360,000 active;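 active means mean replicate inhibition at least 60% with every replicate also reaching 60%; inconclusive means only one of the two criteria is met; inactive means mean below 60% and not all replicates reaching 60%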;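 further: luciferase light reporting Pax8 driven TPO promoter activity; plate controls were median of neutral control wells for no effect and mitoxantrone controls for full effect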
EWS-Fli block = EWS/Fli-driven NR0B1 reporter inhibitors, primary screen, A673 cells, NR0B1 luciferase, luminescence, MLPCN library | 0.67% of 350,000 active | viability-normalised | inhibition, % at 12.6 µM;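 active means mean inhibition of at least 50% after viability correction, with every replicate also passing that limit; inconclusive means mean reaches 50% but only one of two replicates passes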;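 further: firefly luciferase signal divided by Alamar Blue viability fluorescence both relative to DMSO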
INS-1E GSIS act = GLuc luminescence reporter in INS-1E cells, primary screen for activators of glucose-dependent secretion of insulin. 0.61% of 370,000 active. AID 743287, 2014. INS-1E GLuc reporter insulin secretion, 2-3 h. activation, % at 16.6 µM;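 active means lowest replicate activation of at least 40%, so every replicate reaches that level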;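 further: 0% = median of neutral control wells and 100% = median of IBMX positive control wells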
The depositor's hits bear a star; [ ] = another dose, or the depositor's remark. Most compounds without a hit are left out; they make up all but 2.7% or so of the library.

For CCO[C@H]1OC(C(=O)N2CCN(Cc3ccccc3)CC2)=C[C@@H](c2ccc(C(F)(F)F)cc2)[C@@H]1CCCO the results were CFTR F508del cor -1, HIV Env fusion 27, PGC1a acetyl inh -16, PAX8 reporter 90*, EWS-Fli block 4 and INS-1E GSIS act -52.
`CC1CCc2c(sc(NC(=O)CSc3ncn[nH]3)c2C#N)C1` (configuration not stated) gave CFTR F508del cor 4, HIV Env fusion 65*, PGC1a acetyl inh -8, PAX8 reporter 26, EWS-Fli block 64* and INS-1E GSIS act 13.
For COC(=O)[C@]12C[C@H](CC(=O)N3CCCC3)C(=O)N(CCC3=CCCCC3)C1=C[C@H](C(C)(C)C)O[C@@H]2C the results were CFTR F508del cor 1, HIV Env fusion 20, PAX8 reporter -14, EWS-Fli block 20 and INS-1E GSIS act 294*.
For COc1ccc(CN(C)C[C@H]2OCCCC[C@H](C)Oc3ccc(NC(=O)NC(C)C)cc3C(=O)N([C@H](C)CO)C[C@@H]2C)cc1 the results were CFTR F508del cor -2, HIV Env fusion -12[16.7 µM], PGC1a acetyl inh 9, PAX8 reporter -13, EWS-Fli block 3 and INS-1E GSIS act -6.
Cc1nnc(SCC(=O)N2c3ccccc3C(C)(c3ccccc3)CC2(C)C)s1 (configuration not stated) was read as HIV Env fusion 62* and INS-1E GSIS act -22.
Screening Cc1ccc(S(=O)(=O)N2CC3(O)CN(C(=O)OC(C)C)N(C(=O)OC(C)C)CC3(OC(=O)NC3CC3)C2)cc1 (configuration not stated) returned CFTR F508del cor -2, HIV Env fusion -13, PAX8 reporter -21, EWS-Fli block -5 and INS-1E GSIS act -1.
Nc1nnc(SC2CC(=O)N(c3ccccc3)C2=O)s1 (configuration not stated) was read as HIV Env fusion 58* and PGC1a acetyl inh 9.
C[C@H](NC(=O)C[C@H]1C[C@H]2c3cc(NC(=O)C4CCC4)ccc3O[C@H]2[C@H](CO)O1)c1ccccc1 was read as CFTR F508del cor 0, PGC1a acetyl inh -6, PAX8 reporter -2, EWS-Fli block 9 and INS-1E GSIS act 7.
C[C@@H]1CN([C@H](C)CO)S(=O)(=O)c2ccc(C#Cc3ccccc3)cc2O[C@H]1CN(C)C(=O)C1CC1 was read as CFTR F508del cor 0, HIV Env fusion 58*[16.7 µM], PGC1a acetyl inh -9, EWS-Fli block 25 and INS-1E GSIS act 17.
Screening CO[C@@H]1CN(C)C(=O)c2cc(NS(C)(=O)=O)ccc2OC[C@H](C)N(CCC(F)(F)F)C[C@H]1C returned CFTR F508del cor 3, PGC1a acetyl inh 6, EWS-Fli block 5 and INS-1E GSIS act 8.
`C[C@@H]1CCCCO[C@H](CN(C)C(=O)Nc2ccc3c(c2)OCO3)[C@@H](C)CN([C@@H](C)CO)C(=O)c2cc(NS(C)(=O)=O)ccc2O1` gave CFTR F508del cor -1, HIV Env fusion -62[16.7 µM], PGC1a acetyl inh 2, EWS-Fli block -4 and INS-1E GSIS act 10.
`COCC(=O)Nc1ccc2c(c1)C(=O)N(C)C[C@H](OC)[C@@H](C)CN(Cc1cccnc1)[C@H](C)CO2` gave CFTR F508del cor 0, PGC1a acetyl inh -6, PAX8 reporter -7, EWS-Fli block -8 and INS-1E GSIS act 8.
Cc1noc(C)c1NC(=O)Nc1cccc2c1O[C@H](CN(C)Cc1ccc(Oc3ccccc3)cc1)[C@H](C)CN([C@@H](C)CO)C2=O was read as CFTR F508del cor 1, HIV Env fusion 0[16.7 µM], PGC1a acetyl inh 100*, EWS-Fli block 6 and INS-1E GSIS act -31.
For O=C(c1cc(Br)c(Br)s1)N1CCOCC1 the results were CFTR F508del cor -2, HIV Env fusion 63*, PAX8 reporter -13, EWS-Fli block 0 and INS-1E GSIS act 16.
Screening Cc1cc(C(=O)CSc2nnc3ccccn23)c(C)n1-c1ccccc1 returned HIV Env fusion 61*, PAX8 reporter 81* and INS-1E GSIS act 15.

Screens (PubChem)
